Compound activity: PubChem, National Center for Advancing Translational Sciences (NCATS)
Only some compounds are listed: those with a hit (about 5.3% of all), similar ones and a draw of the others.
JMJD2A Tudor – JMJD2A Tudor domain (human) inhibition. O75164. AlphaScreen JMJD2A-Tudor / H3K4me3 peptide binding. Potency, µM (highest dose often 114 µM), usual class: inhibitors. actives 4.4% (n = 390,000). AID 504339; further: nearly all actives have a fitted effect of over 50% in size
BAZ2B inh – blocks human BAZ2B; Q9UIF8; AlphaScreen BAZ2B-H3K14Ac peptide displacement; Potency, µM (highest dose often 114 µM), usual class: inhibitors; actives 4.4% (n = 360,000); further: nearly all actives have a fitted effect of over 60% in size
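Complex of BAZ2B and biotin-H3K14Ac (50 nM apiece) forms over 30 min at RT, then faces library compounds up to 110 uM for another 30 min; AlphaScreen beads added, 20 min dark incubation, luminescence read.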
HP1b chromo inh – blocks HP1-beta chromodomain binding to methylated histone tails; Potency, µM (titrated, usually from 114 µM), usual class: inhibitors; P83916; AlphaScreen HP1-beta / biotin-H3K9me3 peptide binding; AID 540317; actives 0.56% (n = 390,000); further: nearly all actives have a fitted effect of over 70% in size
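HP1-beta protein (50 nM final) preincubated 30 min at room temperature with biotinylated H3(1-18)K9me3 peptide (50 nM) in PBS pH 7.4, 0.01% Tween-20, then compound added for 30 min. AlphaScreen streptavidin donor/nickel chelate acceptor beads (10 ug/mL final), 30 min dark, luminescence read.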
TDP1 inh – inhibitors of human tyrosyl-DNA phosphodiesterase TDP1; Q9NUW8; Potency, µM (titrated, usually from 130 µM), most hits filed as inhibitors; actives 0.28% (n = 350,000); recombinant TDP1, AlphaScreen DNA substrate cleavage; further: nearly all actives have a fitted effect of over 40% in size
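Enzyme-compound mixtures sat 15 min at room temperature, followed by a 5 min reaction with 15 nM final substrate and 10 min with AlphaScreen beads. Recombinant human Tdp1 was used at 1 nM final.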
Six1-Eya2 inh – inhibitors of human Six1/Eya2 interaction; Q15475+O00167; AlphaScreen GST-Six1/His-Eya2 binding, biochemical; stronger effect = lower value; activity change, % (no concentration beside the values); actives 0.56% (n = 360,000); in the data active means activity change below about -65%; inconclusive means mostly about -30% to -63%
Target sequence (O00167 whole entry, looked up): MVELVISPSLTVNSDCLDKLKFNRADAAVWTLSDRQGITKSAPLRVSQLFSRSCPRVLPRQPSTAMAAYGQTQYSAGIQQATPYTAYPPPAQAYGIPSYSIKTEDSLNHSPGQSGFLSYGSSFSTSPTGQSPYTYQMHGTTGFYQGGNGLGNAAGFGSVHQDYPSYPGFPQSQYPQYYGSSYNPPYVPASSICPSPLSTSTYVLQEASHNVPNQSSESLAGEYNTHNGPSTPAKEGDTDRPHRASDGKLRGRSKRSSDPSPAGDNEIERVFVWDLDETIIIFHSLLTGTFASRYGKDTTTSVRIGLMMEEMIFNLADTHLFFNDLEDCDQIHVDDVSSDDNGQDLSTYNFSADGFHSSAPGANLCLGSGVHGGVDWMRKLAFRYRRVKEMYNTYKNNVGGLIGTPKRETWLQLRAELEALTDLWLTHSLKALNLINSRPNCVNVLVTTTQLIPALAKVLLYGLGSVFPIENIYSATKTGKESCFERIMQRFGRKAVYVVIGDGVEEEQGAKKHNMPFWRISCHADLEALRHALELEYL
Target sequence (Q15475 whole entry, looked up): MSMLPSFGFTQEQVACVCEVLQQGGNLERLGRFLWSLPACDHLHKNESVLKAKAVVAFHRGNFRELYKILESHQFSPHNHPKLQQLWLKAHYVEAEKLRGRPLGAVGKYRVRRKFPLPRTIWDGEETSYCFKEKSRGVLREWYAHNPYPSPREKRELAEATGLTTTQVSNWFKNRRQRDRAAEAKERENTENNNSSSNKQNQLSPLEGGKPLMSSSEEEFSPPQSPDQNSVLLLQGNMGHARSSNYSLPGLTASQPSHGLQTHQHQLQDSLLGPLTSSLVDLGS
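Homogeneous AlphaScreen proximity assay pairing GST-Six1 with His-tagged Eya2 (added as 5X mix: 250 nM and 500 nM) in 50 mM Tris pH 8.0, 300 mM NaCl, 1 mM TCEP. Glutathione donor and nickel acceptor beads; 1 h, 37 °C, dark.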
CtBP-E1A blk – inhibitors of CtBP/E1A interaction. AlphaScreen GST-E1A/His-CtBP binding, 1536-well; stronger effect = lower value. activity change, % (concentration not given with the values). actives 0.49% (n = 340,000). AID 651724; in the data active means activity change below about -65%; inconclusive means mostly about -30% to -63%
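AlphaScreen with 125 nM GST-E1A and 125 nM His-CtBP (5X stocks) in Tris pH 8.0, 300 mM NaCl, BSA, Tween 20, TCEP. Compounds preincubated 2 h at 37 deg C, then glutathione donor/nickel acceptor beads added for 1 h at 37 deg C in dark.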
A number is an active result; - = inactive; ? = inconclusive; . = no result shown; ! = not active in a repeat; [ ] = remark or other dose. Unless noted, the call rests on the fitted dose curve; in most records, active means well fitted inhibition curve with a large enough effect; inconclusive means small, poorly fitted or top-dose-only effect; inactive means no such curve, though single readings can be large or run the other way.

SMILES	JMJD2A Tudor	BAZ2B inh	HP1b chromo inh	TDP1 inh	Six1-Eya2 inh	CtBP-E1A blk
Cc1ccc(C=C2C(Cl)=C(Cl)C(Cl)=C2Cl)cc1	14.1µM	20µM	15.8µM	.	-	-
Clc1c(Cl)c(Cl)c(Cl)c(Cl)c1Cl	.	.	.	-	.	.
Cc1ccc(N2C(=O)NC(=O)C(CCc3ccccn3)(Cc3ccc(F)cc3)C2=O)cc1 (stereo unspecified)	-	-	-	-	-	-
O=C(COc1ccc2ccccc2c1)N1CCN(Cc2c[nH]c3ccccc23)CC1	8.91µM	50.1µM	?	-	-	-
CC(=O)OC1CC[C@@]2(C)C(=CC[C@H]3[C@@H]4CC[C@H](C(C)=O)[C@@]4(C)CC[C@@H]32)C1 (stereo partly specified)	.	.	.	-	.	.
CCC1CN2CCC1CC2C(Oc1cc2ccccc2c2ccccc12)c1ccnc2ccc(O)cc12 (stereo unspecified)	.	.	.	-[21 µM]	.	.
O=C1NC(=O)N(c2ccccc2F)C(=O)/C1=C/c1ccc(Oc2ccc([N+](=O)[O-])cn2)cc1	?	56µM	-	-	-	-
Cc1ccccc1Nc1c(-c2ccc(Br)cc2O)nc2sccn12	?	22µM	-	-	.	.
COc1ccc(N2CCN(CCCNC(=O)c3cnn(-c4ccc(F)cc4)c3-n3cccc3)CC2)cc1	44.7µM	?	-	-	.	.
CCCN1CCCC2Cc3[nH]ncc3CC21 (stereo unspecified)	.	.	.	0.28µM!	.	.
Cc1c(N=Cc2c(O)n(C)c(=O)[nH]c2=O)c(=O)n(-c2ccccc2)n1C	-	-	-	-	-	.
CN1C(=O)/C(=C\c2ccc(N3CCCCC3)o2)C(=O)NC1=S	-	-	-	-	-	-
O=c1oc2ccccc2c(O)c1C(c1ccc([N+](=O)[O-])cc1)c1c(O)c2ccccc2oc1=O	?	56.2µM	-	-	?	-
C=C(C)C(=O)Nc1cccc(C2=NOC3(C2)C[C@H](C(N)=O)N(C(=O)/C=C/C)C3)c1 (stereo partly specified)	8.9µM	7.1µM	8.9µM	.	-	-
O=C(CCCN1CCC2(CC1)C(=O)N(Cc1cccc(F)c1)CN2c1ccccc1)c1ccc(F)cc1	.	.	.	-	.	.
NC(=O)OCCCc1ccccc1	-	.	-	-	-	-
COC(C)(C)CCCC(C)C/C=C/C(C)=C/C(=O)OC(C)C (stereo unspecified)	-	-	-	16µM!	-	-
CCN(CC)C(=O)Cn1cc(/C=C2\C(=O)NC(=O)N(c3ccccc3F)C2=O)c2ccccc21	-	-	-	.	-	-
Oc1c(Br)c(Br)c(Br)c(Br)c1Br	?	56µM	-	-	-	-
CC(=O)OCC1=C[C@H]2[C@@H]3C(C)(C)[C@]3(OC(=O)Cc3ccccc3)C[C@@H](C)[C@]2(O)[C@@H]2C=C(C)C(=O)[C@@]2(O)C1	.	.	.	-	.	.
O=C(O)CCCC[C@@H]1SC[C@H]2NC(=O)N[C@@H]12	.	.	.	-	.	.
C/C(CC(c1ccccc1)c1c(O)c2ccccc2oc1=O)=N\Nc1ccc([N+](=O)[O-])cc1[N+](=O)[O-] (stereo unspecified)	35.5µM	35.5µM	?	.	?	-
Cc1c(OC(=O)N(C)C)ccc2c1O/C(=C\c1ccco1)C2=O	-	56µM	-	.	-	-
CN1CCc2cc(O)cc3c2C1Cc1ccc(O)c(O)c1-3 (stereo unspecified)	.	.	.	-	.	.
O=[N+]([O-])c1ccccc1-c1ccccc1	.	.	.	-	.	.
SMILES	JMJD2A Tudor	BAZ2B inh	HP1b chromo inh	TDP1 inh	Six1-Eya2 inh	CtBP-E1A blk
CC(Cc1ccc(C(C)(C)C)cc1)CN1CCCCC1 (stereo unspecified)	.	.	.	-	.	.
CCC(C)N1CCN(C(=O)COc2ccc3ccccc3c2)CC1 (stereo unspecified)	2.82µM	17.8µM	50.1µM	-	-	-
COC(=O)[C@]1(C)N[C@H](CN(C)S(=O)(=O)c2ccc(-c3ccccc3)cc2)[C@@H]2C(=O)N(Cc3ccccc3)C(=O)[C@@H]21	-	.	-	-	-	-
NCCc1ccccn1	.	.	.	-	.	.
CC(C)(C)NC(=O)N1c2ccccc2Sc2ccccc21	-	-	-	.	-	-
CC1(C)N(O)C2CCCCC2N1O (stereo unspecified)	2.82µM	-	-	-	-	-
CN(C)c1ccc(CCN2CCOCC2)cc1	?	-	-	-	-	-
CCOC(=O)CCCc1cc[c]([Sb](=[O])([OH])[OH])cc1	0.71µM	.	1.3µM	0.25µM	.	.
CN1C(=O)/C(=C\c2ccc(N3CCCCCC3)cc2)C(=O)NC1=S	?	?	-	-	-	.
O=C(OC1CC2CCC(N2)C1C(=O)O)c1ccccc1 (stereo unspecified)	89.1µM	.	-	-	-	-
C[C@@H]1C[C@@H]2[C@H]([C@H]3C=C(COC(=O)c4ccccc4)[C@@H](O)[C@]4(O)[C@@H](O)C(OC(=O)c5ccccc5)=C[C@@]14C3=O)C2(C)C	.	.	.	-	.	.
Cc1ccsc1/C=C1\C(=O)NC(=S)N(C)C1=O	89µM	?	-	-	-	.
CCc1cccc(NC(=O)Cn2c(=O)oc3cc(S(=O)(=O)N4CCOCC4)ccc32)c1	-	-	-	-	-	-
C=CCn1c(O)c(/C=N/NC(=O)c2ccncc2)c(=O)[nH]c1=O	-	79µM	-	.	?	-
Cc1ccc(C)cc1	.	.	.	-	.	.
CCCCCCCCCCCCCC(=O)O[C@@H]1[C@@H](C)[C@@]2(O)[C@H](C=C(CO)C[C@]3(O)C(=O)C(C)=C[C@@H]23)[C@@H]2C(C)(C)C12OC(C)=O (stereo partly specified)	.	.	.	-	.	.
C=C1CCC(O)C/C1=C\C=C1/CCCC2(C)C1CCC2C(C)CCCC(C)C (stereo unspecified)	.	.	.	-	.	.
CN1C(=O)/C(=C/c2ccc(Cl)s2)C(=O)NC1=S	25µM	-	-	-	-	-
Cc1c(N=Nc2c(O)n(-c3ccc(Br)cc3)c(=O)[nH]c2=O)c(=O)n(-c2ccccc2)n1C	35.5µM	28.2µM	-	-	-92.1	-93.7
Cc1ccc(OCCOc2cccc(C=C3C(=O)NC(=O)NC3=O)c2)c(C)c1	35µM	?	-	79µM	-	-
[O-][Cl+]O	.	.	.	-	.	.
O=C1CC(N2CCC(n3c(=O)[nH]c4ccccc43)CC2)C(=O)N1c1ccc(F)cc1 (stereo unspecified)	-[11.4 µM]	-	-	-	-	-
CC(C)Cn1c(-c2cccc(S(=O)(=O)N3CCOCC3)c2)n[nH]c1=S	7.1µM	.	-	-	-	.
CCCN1CCC[C@@H]2Cc3cn[nH]c3C[C@H]21	.	.	.	-	.	.
COc1ccc(CCNC(=O)CCc2c(C)nc3c(-c4ccc(F)cc4)c(C)nn3c2C)cc1OC	-	-	-	-	.	.
O=c1[nH]c(=S)[nH]c(O)c1C(c1ccccn1)c1c(O)[nH]c(=S)[nH]c1=O	?	20µM	-	.	-	-
CCn1c(O)c(C(c2ccccn2)c2c(O)n(CC)c(=S)[nH]c2=O)c(=O)[nH]c1=S	4µM	32µM	-	.	-	-
